Laboratory results as given in PubChem BioAssay (Tox21).
Records with an inconclusive call do not appear. The source made the active and inactive calls. Unless noted, calls follow the shape of the full dose curve.

Assays:
[1] = qHTS assay to identify small molecule antagonists of the vitamin D receptor (VDR) signaling pathway - cell viability counter screen (AID 743225; active = well fitted curve in the direction sought with a large enough effect in the repeat runs; an effect the other way counts as inactive or inconclusive; also: % is scaled to controls: 0 for no effect and ±100 for the full control effect; nearly all actives have a fitted effect of over 50% in size); conditions: VDR-bla HEK293T viability, CellTiter-Glo luminescence, 16 h; series mostly up to 61 µM
Summary of the method: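 Parallel cytotoxicity test: VDR-UAS-bla HEK 293T, 3 nM (final) 1-alpha,25-dihydroxyvitamin D3 with test compound, 16 h, 37C. Endpoint is CellTiter-Glo luminescence in the same wells.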

[2] = qHTS assay to identify small molecule agonists of the NFkB signaling pathway (AID 1159509; active = well fitted curve in the direction sought with a large enough effect in the signal ratio in the repeat runs, not every such curve was filed as active; the % refers to the signal ratio; also: % is scaled to controls: 0 for no effect and ±100 for the full control effect); conditions: NFkB-bla ME-180 cells, beta-lactamase FRET ratio, 5 h; series mostly up to 61 µM
Summary of the method: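 Readout: FRET fluorescence, 405 nm excitation, 460/530 nm emission; beta-lactamase expression disrupts FRET. Cells: ME-180 stably carrying NF-kB-driven bla reporter. Compound exposure 5 hr, 37 C, 5% CO2.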

[3] = qHTS assay to identify small molecule agonists of the NFkB signaling pathway - cell viability counter screen (AID 1159515); conditions: NFkB-bla ME-180 viability, CellTiter-Glo luminescence, 5 h; series mostly up to 61 µM; also: % is scaled to controls: 0 for no effect and ±100 for the full control effect; nearly all actives have a fitted effect of over 55% in size
Summary of the method: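 Cells are seeded (2,000 NFkB-bla ME-180 per well), rested overnight, and dosed with DMSO-dissolved compounds for 5 hr at 37 C. Viability is then read by CellTiter-Glo luminescence after 30 min at room temperature.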

[4] = qHTS assay to identify small molecule agonists of the endoplasmic reticulum stress response signaling pathway (AID 1159516; active = well fitted activation curve with a large enough effect in the signal ratio in the repeat runs, not every such curve was filed as active; the % refers to the signal ratio; also: % is scaled to controls: 0 for no effect and ±100 for the full control effect); conditions: ESRE-bla HeLa, ER stress beta-lactamase reporter, 5 h; series mostly up to 61 µM
Summary of the method: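 Cells are seeded at 1,500 per well and incubated overnight. Compounds in DMSO are added for 5 hr at 37 C, then beta-lactamase FRET substrate for 2 hr at room temperature, and fluorescence at 460 and 530 nm is measured.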

[5] = qHTS assay to identify small molecule agonists of the endoplasmic reticulum stress response signaling pathway - cell viability counter screen (AID 1159517); conditions: ESRE-bla HeLa viability, CellTiter-Glo luminescence, 5 h; series mostly up to 61 µM;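 also: HeLa cells carrying an ER stress response element beta-lactamase reporter; % is scaled to controls: 0 for no effect and ±100 for the full control effect; nearly all actives have a fitted effect of over 50% in size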
Summary of the method: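 After overnight attachment, ESRE-bla HeLa cells were treated with Tox21 library compounds for 5 hr. CellTiter-Glo luminescence, read 30 min post-addition at room temperature, reported viability.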

[6] = qHTS assay to identify small molecule antagonists of the retinoid-related orphan receptor gamma (ROR-gamma) signaling pathway - cell viability counter screen (AID 1159520; active = well fitted curve in the direction sought with a large enough effect in the repeat runs; an effect the other way counts as inactive or inconclusive; also: % is scaled to controls: 0 for no effect and ±100 for the full control effect; nearly all actives have a fitted effect of over 50% in size); conditions: Tet-on RORgamma CHO cells viability, ATP luminescence, 16 h; series mostly up to 92.4 µM
Summary of the method: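 Cytotoxicity was read from cellular ATP (CellTiter-Glo luminescence) after 16 hr at 37 C with 1 uM doxycycline induction. The inducer was added 2 hr after compound transfer to Tet-on ROR gamma CHO cells.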

[7] = biological target: Nuclear receptor ROR-gamma (Homo sapiens) (UniProt P51449); experiment: qHTS assay to identify small molecule antagonists of the retinoid-related orphan receptor gamma (ROR-gamma) signaling pathway (AID 1159521; active = well fitted curve in the direction sought with a large enough effect in the repeat runs; an effect the other way counts as inactive or inconclusive;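 also: CHO cells with doxycycline inducible ROR-gamma driving an RORE luciferase reporter; top concentration of the series differs between compounds; % is scaled to controls: 0 for no effect and ±100 for the full control effect; nearly all actives have a fitted effect of over 50% in size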); conditions: Tet-on RORgamma CHO cells, RORE-luciferase, 16 h; series mostly up to 92.4 µM
Summary of the method: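 Decreased RORE-driven luciferase luminescence indicates antagonism. Tet-on RORγ CHO cells received compound, then 1 uM final doxycycline 2 h later; signal read after 16 h incubation.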

[8] = qHTS assay to identify small molecule agonists of the AP-1 signaling pathway - cell viability counter screen (AID 1159525); conditions: ME-180 AP-1-bla cells viability, ATP luminescence, 5 h; series mostly up to 76.8 µM; also: nearly all actives have a fitted effect of over 55% in size
Summary of the method: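 Intracellular ATP by Cell Titer Glo luminescence (30 min, RT) in the same ME-180 AP-1-bla wells after the 5 h compound exposure at 37 °C. Normalised to tetra n-octyl ammonium bromide and DMSO controls.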

[9] = qHTS assay to identify small molecule agonists of the AP-1 signaling pathway (AID 1159526); conditions: ME-180 (cervical carcinoma) AP-1-bla reporter, beta-lactamase FRET ratio, 5 h; series mostly up to 76.8 µM; also: % is scaled to controls: 0 for no effect and ±100 for the full control effect
[10] = biological target: Retinoic acid receptor RXR-alpha (Homo sapiens) (UniProt P19793); experiment: qHTS assay to identify small molecule agonists of the RXR signaling pathway (AID 1159527); conditions: HEK293T RXRa-UAS-bla, beta-lactamase ratio, 16 h; series mostly up to 76.8 µM; also: % is scaled to controls: 0 for no effect and ±100 for the full control effect; nearly all actives have a fitted effect of over 35% in size
Chain of Retinoic acid receptor RXR-alpha (Homo sapiens) (P19793 whole entry, looked up): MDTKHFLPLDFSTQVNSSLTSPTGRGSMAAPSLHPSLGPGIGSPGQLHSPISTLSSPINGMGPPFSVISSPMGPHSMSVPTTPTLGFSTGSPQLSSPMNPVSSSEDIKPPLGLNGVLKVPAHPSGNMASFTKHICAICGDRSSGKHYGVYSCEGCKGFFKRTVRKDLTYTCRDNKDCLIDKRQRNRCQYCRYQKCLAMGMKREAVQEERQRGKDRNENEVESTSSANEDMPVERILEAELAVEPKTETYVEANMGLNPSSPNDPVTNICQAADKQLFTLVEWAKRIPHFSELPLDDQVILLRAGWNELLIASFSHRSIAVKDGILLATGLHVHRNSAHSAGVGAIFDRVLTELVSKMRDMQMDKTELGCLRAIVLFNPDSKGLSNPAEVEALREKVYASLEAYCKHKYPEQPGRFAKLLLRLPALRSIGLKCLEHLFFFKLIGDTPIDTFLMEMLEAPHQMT
Summary of the method: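 16 hr incubation of compound-treated RXR-alpha-UAS-bla HEK 293T cells (2% charcoal-stripped FBS, 37 C) preceded a 2 hr room-temperature LiveBLAzer FRET substrate step and blue/green fluorescence measurement.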

CCC(C)OC(C)CC (stereo not given)
inactive: outcome [1] | outcome [2] | outcome [3] | outcome [4] | outcome [5] | outcome [6] | outcome [7] | outcome [8] | outcome [9] | Potency [10]

C[Si]1(C)O[Si](C)(C)O[Si](C)(C)O[Si](C)(C)O[Si](C)(C)O1
inactive: outcome [1] | outcome [2] | outcome [3] | outcome [4] | outcome [5] | outcome [6] | outcome [7] | outcome [8] | outcome [9] | Potency [10]

CO/N=C(/C(=O)N[C@@H]1C(=O)N2C(C(=O)[O-])=C(C[n+]3ccn4ncccc43)CS[C@H]12)c1nsc(N)n1
inactive: outcome [1] | outcome [2] | outcome [3] | outcome [4] | outcome [5] | outcome [6] | outcome [7] | outcome [8] | outcome [9] | Potency [10]

COc1cc(OC)nc(O[C@H](C(=O)O)C(OC)(c2ccccc2)c2ccccc2)n1
inactive: outcome [1] | outcome [2] | outcome [3] | outcome [4] | outcome [5] | outcome [6] | outcome [7] | outcome [8] | outcome [9] | Potency [10]

CCOC(=O)CC1(C)OCC(C)O1 (stereo not given)
inactive: outcome [1] | outcome [2] | outcome [3] | outcome [4] | outcome [5] | outcome [6] | outcome [7] | outcome [8] | outcome [9] | Potency [10]

Cc1ccc(C)c([N+](=O)[O-])c1
inactive: outcome [1] | outcome [2] | outcome [3] | outcome [4] | outcome [5] | outcome [6] | outcome [7] | outcome [8] | outcome [9] | Potency [10]

CC(=O)CC(=O)OC(C)(C)C
inactive: outcome [1] | outcome [2] | outcome [3] | outcome [4] | outcome [5] | outcome [6] | outcome [7] | outcome [8] | outcome [9] | Potency [10]

CCCSSCCC
inactive: outcome [1] | outcome [2] | outcome [3] | outcome [4] | outcome [5] | outcome [6] | outcome [7] | outcome [8] | outcome [9] | Potency [10]

CN(C)CCN(C)CCO
inactive: outcome [1] | outcome [2] | outcome [3] | outcome [4] | outcome [5] | outcome [6] | outcome [7] | outcome [8] | outcome [9] | Potency [10]

CCN(CC)CCN
inactive: outcome [1] | outcome [2] | outcome [3] | outcome [4] | outcome [5] | outcome [6] | outcome [7] | outcome [8] | outcome [9] | Potency [10]

Cc1c(Cl)cccc1Cl
inactive: outcome [1] | outcome [2] | outcome [3] | outcome [4] | outcome [5] | outcome [6] | outcome [7] | outcome [8] | outcome [9] | Potency [10]

CCO[Si](CC)(OCC)OCC
inactive: outcome [1] | outcome [2] | outcome [3] | outcome [4] | outcome [5] | outcome [6] | outcome [7] | outcome [8] | outcome [9] | Potency [10]

O=C[O][Al]([O]C=O)[O]C=O
inactive: outcome [1] | outcome [2] | outcome [3] | outcome [4] | outcome [5] | outcome [6] | outcome [7] | outcome [8] | outcome [9] | Potency [10]

CC(=O)OC(C)=O
inactive: outcome [1] | outcome [2] | outcome [3] | outcome [4] | outcome [5] | outcome [6] | outcome [7] | outcome [8] | outcome [9] | Potency [10]

CC1(C)Oc2ccc(C#N)cc2[C@@H](N2CCCC2=O)[C@@H]1O
inactive: outcome [1] | outcome [2] | outcome [3] | outcome [4] | outcome [5] | outcome [6] | outcome [7] | outcome [8] | outcome [9] | Potency [10]

CCCCOCCOC(=O)COc1ccc(Cl)cc1Cl
inactive: outcome [1] | outcome [2] | outcome [3] | outcome [4] | outcome [5] | outcome [6] | outcome [7] | outcome [8] | outcome [9] | Potency [10]

C=CCOC(=O)CCCCCC
inactive: outcome [1] | outcome [2] | outcome [3] | outcome [4] | outcome [5] | outcome [6] | outcome [7] | outcome [8] | outcome [9] | Potency [10]

Cn1c(=O)c2c(ncn2CCO)n(C)c1=O
inactive: outcome [1] | outcome [2] | outcome [3] | outcome [4] | outcome [5] | outcome [6] | outcome [7] | outcome [8] | outcome [9] | Potency [10]

CC1(C)CC(OC(=O)CCCCCCCCC(=O)OC2CC(C)(C)NC(C)(C)C2)CC(C)(C)N1
inactive: outcome [1] | outcome [2] | outcome [3] | outcome [4] | outcome [5] | activity, negative = cytotoxicity [6] 1.22% [at 19 µM] | activity change, negative = inhibition [7] 5.06% [at 19 µM] | viability change, negative = cytotoxic [8] -4.65% [at 15.8 µM] | activation [9] 13.3% [at 15.8 µM] | activation [10] -1.61% [at 15.8 µM]

CCN1CCCC1CN (stereo not given)
inactive: outcome [1] | outcome [2] | outcome [3] | outcome [4] | outcome [5] | outcome [6] | outcome [7] | outcome [8] | outcome [9] | Potency [10]

CC(=O)O[C@H]1C[C@@H]2CC[C@@]1(C)C2(C)C
inactive: outcome [1] | outcome [2] | outcome [3] | outcome [4] | outcome [5] | outcome [6] | outcome [7] | outcome [8] | outcome [9] | Potency [10]

COCCc1ccccn1
inactive: outcome [1] | outcome [2] | outcome [3] | outcome [4] | outcome [5] | outcome [6] | outcome [7] | outcome [8] | outcome [9] | Potency [10]

COC(C)(OC)OC
inactive: outcome [1] | outcome [2] | outcome [3] | outcome [4] | outcome [5] | outcome [6] | outcome [7] | outcome [8] | outcome [9] | Potency [10]

CC(=O)O[Si](C)(OC(C)=O)OC(C)=O
inactive: outcome [1] | outcome [2] | outcome [3] | outcome [4] | outcome [5] | outcome [6] | outcome [7] | outcome [8] | outcome [9] | Potency [10]

N#Cc1ccccc1O
inactive: outcome [1] | outcome [2] | outcome [3] | outcome [4] | outcome [5] | outcome [6] | outcome [7] | outcome [8] | outcome [9] | Potency [10]

CN(C)CCCO[C@@H]1[C@H]2OC(C)(C)O[C@H]2O[C@@H]1C(O)CO (stereo not given in full)
inactive: outcome [1] | outcome [2] | outcome [3] | outcome [4] | outcome [5] | outcome [6] | outcome [7] | outcome [8] | outcome [9] | Potency [10]

CC(C)Nc1ccccc1
inactive: outcome [1] | outcome [2] | outcome [3] | outcome [4] | outcome [5] | outcome [6] | outcome [7] | outcome [8] | outcome [9] | Potency [10]

CO[Si](CCCn1c(=O)n(CCC[Si](OC)(OC)OC)c(=O)n(CCC[Si](OC)(OC)OC)c1=O)(OC)OC
inactive: outcome [1] | outcome [2] | outcome [3] | outcome [4] | outcome [5] | outcome [6] | outcome [7] | outcome [8] | outcome [9] | Potency [10]

CC(=O)CCC1=C(C)CCCC1(C)C
inactive: outcome [1] | outcome [2] | outcome [3] | outcome [4] | outcome [5] | outcome [6] | outcome [7] | outcome [8] | outcome [9] | Potency [10]

[O-][n+]1cccc(/C(Cl)=N/OC[C@@H](O)CN2CCCCC2)c1
inactive: outcome [1] | outcome [2] | outcome [3] | outcome [4] | outcome [5] | outcome [6] | outcome [7] | outcome [8] | outcome [9] | Potency [10]

O=Cc1cc2ccccc2o1
inactive: outcome [1] | outcome [2] | outcome [3] | outcome [4] | outcome [5] | outcome [6] | outcome [7] | outcome [8] | outcome [9] | Potency [10]

Cc1c(N)cccc1Cl
inactive: outcome [1] | outcome [2] | outcome [3] | outcome [4] | outcome [5] | outcome [6] | outcome [7] | outcome [8] | outcome [9] | Potency [10]

C/C=C(\C)C(=O)OCCc1ccccc1
inactive: outcome [1] | outcome [2] | outcome [3] | outcome [4] | outcome [5] | outcome [6] | outcome [7] | outcome [8] | outcome [9] | Potency [10]

CC(C)NC(=O)c1ccc(C=O)cc1
inactive: outcome [1] | outcome [2] | outcome [3] | outcome [4] | outcome [5] | outcome [6] | outcome [7] | outcome [8] | outcome [9] | Potency [10]

CCc1occc(=O)c1O
inactive: outcome [1] | outcome [2] | outcome [3] | outcome [4] | outcome [5] | outcome [6] | outcome [7] | outcome [8] | outcome [9] | Potency [10]

C=CCCCCCCCC
inactive: outcome [1] | outcome [2] | outcome [3] | outcome [4] | outcome [5] | outcome [6] | outcome [7] | outcome [8] | outcome [9] | Potency [10]
